Assay results: ChEMBL document CHEMBL4513216, “Probing the Open Global Health Chemical Diversity Library for Multistage-Active Starting Points for Next-Generation Antimalarials” (ACS Infect Dis, 2020)
Screen size: about 69,000 compounds; about 8,600 (12%) showed an effect of 50% or more. The full list was thinned out, with strong results kept by preference.

test system: Plasmodium berghei; test: Screen against P. berghei liver stage (PbLuc), transformed with Luciferase, at 10uM; format: functional, HepG2; conditions: tested at 10 uM

Structure (SMILES) | INHIBITION [%]
O=C(Nc1nncs1)NC1CCCc2c1cnn2CCO (stereo not given) | 21.7
COCCC(=O)N1CCC(c2nnc(-c3ccsc3)o2)CC1 | 0.75
Cc1ccc(C(=O)N2CCCC(NC(=O)C(C)C)C2)c(O)c1 (stereo not given) | 54.4
Cc1ccsc1C(=O)N1CCN(Cc2cscn2)CC1 | -6.14
CN(CC1CCCCC1)C(=O)c1ccc(-n2ncc(C#N)c2N)cc1 | 52.7
O=C1NCCCCC1SCc1coc(-c2ccccc2)n1 (stereo not given) | 35.5
CC1CCN(c2ccc(=O)n(CC(=O)N(C)Cc3ccccc3)n2)CC1 | -17.1
c1ccc(-n2ccc(CNC3CCc4ncnn4C3)n2)cc1 (stereo not given) | 16.45
Cn1ncc2c(N3CCC3)nc(-c3ccncc3)nc21 | -3.83
CC(C)COc1cncc(NCCc2nnc3ccccn23)n1 | 55.4
CNC(=O)CN1CCOCC2(C1)CN(Cc1csnn1)CCO2 (stereo not given) | 67.5
Cc1c(C(=O)N[C@@H]2CC[C@@H](N3CCCC3)[C@@H]2O)[nH]c2ccc(F)cc12 | 29.5
O=C(NCCC1COc2ccccc2O1)c1ccc(-c2cc[nH]n2)nc1 (stereo not given) | -21.6
CN(C)C[C@]12COC[C@H]1CN(Cc1ccc3c(c1)OCO3)C2 | 28.5
CC[C@H](Cn1ncc2ccccc2c1=O)NC(=O)c1cnc(C)cn1 | 1.62
COc1ccc(CN2CCc3[nH]nc(C(=O)N(C)C)c3C2)cc1 | 21.1
COc1ccc(CNC(Cc2ccsc2)c2ncccc2C)cc1OC (stereo not given) | 55.05
O=C(NC1CC2(CCN(CCO)CC2)c2ccccc21)c1ccno1 (stereo not given) | 49.7
Cn1cccc1C(=O)N1CC[C@@]2(O)CCN(S(C)(=O)=O)C[C@H]2C1 | 42.1
Cc1cccc(=O)n1CCCNc1nc(N(C)C)nc2c1CCNCC2 | 7.93
COc1ccc(N2CCC(N3C[C@H](NC(C)=O)[C@@H](C(C)C)C3)CC2)cc1 | 33
CC(C)N1CC(C(=O)N2CCc3c(nc(CC4CC4)[nH]c3=O)C2)CC1=O (stereo not given) | 20.6
O=S1(=O)COCCN1Cc1ccc(F)cc1Cl | 33.9
Cc1cnn(CC2CCCN2CCc2nc3ccccc3c(=O)[nH]2)c1 (stereo not given) | 61.3

Structure (SMILES) | INHIBITION [%]
O=C(C1CCC1)N1C2CCC(O)(CC2)C1CN1CCOCC1 (stereo not given) | 16.2
Cc1ccccc1N(CC(=O)NCCc1nnc2n1CCC2)S(C)(=O)=O | -9.51
CN(C)c1ncc(-c2cc(C(=O)N3CCCC3)n(CC3CC3)c2)cn1 | 3.58
CC(C)N1CCC(c2n[nH]cc2S(C)(=O)=O)CC1 | -8.58
Cn1cc(CN2CC[C@H]3O[C@H](C(=O)NCc4ccco4)CC[C@H]32)cn1 | -20.6
COc1cccc(OCCNCc2ccccc2)c1 | 51.5
Cc1ccnc(C(NC(=O)c2ccc(O)nc2C)C2CC2)n1 (stereo not given) | 2.65
Cc1cccc(CN2C(=O)CO[C@@H]3CN(Cc4cnn(C)c4)C[C@H]32)c1 | 45.2
Fc1cccc(F)c1Cn1c(C2CCCNC2)cc2cccnc21 (stereo not given) | 30.74
CC(c1nccs1)N(C)S(=O)(=O)NCc1ccccc1 (stereo not given) | -1.6
Cc1nc(CN2C[C@@H]3CN(C(=O)c4ccnnc4)C[C@@H]3C2=O)cs1 | 13.6
Cc1cccc(C)c1OCC(C)Nc1nc(N)nc2c1CCNC2 (stereo not given) | 42.6
O=C(c1c[nH]cn1)N1CCC(F)(F)C2(CCN(c3ncccn3)C2)C1 (stereo not given) | 2.41
O=C(c1ccoc1)N1CCCC2(CCC(=O)N2Cc2cccnc2)C1 (stereo not given) | 42.3
Cc1nn(C)c2c(N3CCN(C(=O)C4CC4)CC3)ncnc12 | 44.1
Cc1occc1C(=O)N1CCCn2cnc(CN3CCCC3=O)c2C1 | 34.2
O=C(O)CNC(=O)Cc1csc(-c2ccccc2F)n1 | 32.8
CC(C)COC(C)C(=O)NCc1ccccc1 (stereo not given) | -10.1
O=C(Cn1cnc2cc3c(cc21)OCCCO3)NC1CCCCC1 | 13.7
Cc1ccc(CN2C[C@@H]3C[C@H](C(=O)NCc4cccnc4)[C@H](C2)O3)cc1 | 42.3
COc1ccc(-c2nnc(C(C)N3CCOCC3)o2)cc1 (stereo not given) | 37.5
Cc1csc(N2CCN(C(=O)CCCNc3ncccn3)CC2)n1 | 26.4
COc1ncc(-c2ccc(O)cc2)c(OC)n1 | 27.6
CN1CCC2(CCCN(c3nccc(C(F)(F)F)n3)C2)CC1 | -2.35

Structure (SMILES) | INHIBITION [%]
CCOc1cc(C(=O)N(C)C)ccc1NC(=O)c1ccsc1 | -23
NC(=O)Cn1cc(NC(=O)N2CCN(c3ccccc3)CC2)cn1 | -65.7
Cc1nc(C2CCCN(C(=O)c3ccncc3)C2)c2sccn12 (stereo not given) | 35.2
Cn1cc(-c2nc3c(cc2C(=O)O)CCN(C(=O)C2CC2)CC3)cn1 | -27.1
Cc1nc(CN2CCO[C@@H]3CN(Cc4ccccn4)CC[C@@H]3C2)cs1 | 42.3
CCNc1cc2c(nn1)CCN(C(=O)c1cc3cccc(C)c3o1)C2 | 70.8
CCOc1ccccc1C(=O)Oc1cc(=O)n2cccc(C)c2n1 | 4.35
CCCOc1cc(CNC(=O)Nc2cccc(C(C)=O)c2)ccn1 | 16.6
CCN(CC)C(CNS(=O)(=O)c1ccc(C(C)=O)cc1)c1ccco1 (stereo not given) | 26.4
CCOc1cc(CNC(=O)CNC(=O)CC2CCCCC2)ccn1 | 6.23
CC(=O)Nc1nc(CN2CCCC2Cn2cccn2)cs1 (stereo not given) | 13.7
Cc1csc([C@H]2C[C@@H]3CCN(Cc4cc(C)on4)C[C@H]3O2)n1 | 64.7
O=S(=O)(c1cccs1)N1CCN(Cc2nc(-c3ccco3)cs2)CC1 | 57.1
CCC(CC)Cn1ncc(N2CCOCC2)cc1=O | 23.8
CC(C)Cc1cc(C(=O)N2CCC[C@H]2C(=O)N2CCOCC2)on1 | 68
CCn1nc(C)c2nc(C(C)C)nc(NCCc3ccc(O)cc3)c21 | 68.1
Cc1nccc(C2CCCCN2Cc2ccc(F)cc2)n1 (stereo not given) | 41.2
NCCO[C@H]1C[C@@H](O)C12CCN(C(=O)CCOc1ccccc1)CC2 | 5.67
Cn1cc(CN2CCC3(CC2)CN(C(=O)c2cnccn2)CCO3)cn1 | -13.2
Cc1nnc(NC(=O)CN2CCCC(c3ccn[nH]3)C2)s1 (stereo not given) | 47.1
COc1ccc(C[C@H]2CN(c3cc(OC)ncn3)CC[C@@H]2OC)cc1 | 55.5
Cn1cccc1CN1CCC2(CC1)CCN(C(=O)c1cnccn1)CC2 | 39.5
